The results in this text go back to PubChem BioAssay.

Experiment [1] concerns Wnt5a (protein binding on small-molecule microarray). As to the kind of experiment: Wnt5a binders on small-molecule microarray, primary screen, biophysical, 635/667 nm fluorescence (AID 1142).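 Further: fluorescence read at 667 nm with signal to noise per printed feature.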 The conditions noted are these: 635 nm fluorescence, higher = more signal.
Experiment [2] in a line: cell viability in Huh7 cells, primary screen, cytotoxicity control for HCV replication inhibitor project, CellTiter-Glo luminescence, basal, 48 h (AID 1143).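 Further: Huh7 hepatoma cells carrying a hepatitis C replication reporter with no stimulus; test concentration not given here.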 The conditions noted are these: Huh7 HCV replicon, higher = more signal, called active from +8 up or from −8 down. For orientation: In ATP-based viability assays light output follows the ATP content of the culture.
Experiment [3] is described as follows: P. aeruginosa biofilm formation inhibitors, primary screen, PAO1 strain, BacTiter-Glo luminescence, LB-PBS (AID 1144). The settings on record: 12 h, higher = more signal.
A short description of experiment [4]: CREB reporter modulators without forskolin, primary screen, cell-based, PC12, CRE-LacZ reporter, unstimulated (AID 1145). The conditions noted are these: no forskolin, luminescence, 4.5 h, higher = more signal, called active from +8 up or from −8 down.
Experiment [5] is described as follows: CREB reporter modulators under forskolin, primary screen, cell-based, PC12, CRE-LacZ reporter, forskolin-stimulated (AID 1146).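 Further: PC12 cells with 6xCRE LacZ reporter stimulated by forskolin 10 µM; beta-galactosidase reporter signal reflecting CREB driven transcription.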 The conditions noted are these: luminescence, 4.5 h, higher = more signal, called active from +8 up or from −8 down.
The target in experiment [6] is Streptavidin (Streptomyces avidinii) (UniProt P22629). As to the kind of experiment: streptavidin binders on small-molecule microarray, primary screen, artefact control for SMM compound annotation, biophysical, 635/667 nm fluorescence (AID 1147).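 Further: signal reflects streptavidin binding to arrayed compounds as a control protein.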 The conditions noted are these: streptavidin binding, higher = more signal.
Chain of Streptavidin (Streptomyces avidinii) (P22629 whole entry, looked up): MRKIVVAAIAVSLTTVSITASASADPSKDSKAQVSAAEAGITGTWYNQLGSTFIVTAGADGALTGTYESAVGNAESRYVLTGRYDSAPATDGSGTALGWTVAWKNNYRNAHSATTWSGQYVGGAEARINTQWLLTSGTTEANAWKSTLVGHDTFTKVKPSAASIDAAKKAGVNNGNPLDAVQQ
A short description of experiment [7]: small-molecule binders of probe aInhba, primary screen, biochemical, small-molecule microarray, 635/667 nm fluorescence (AID 1148).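 Further: score merges 667nm spot fluorescence with signal-to-noise for antibody binding to printed compounds.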 The settings on record: higher = more signal.
Experiment [8] has as its target Torsin-1A (Homo sapiens) (UniProt O14656). As to the kind of experiment: torsin A binders from cell lysate, primary screen, small-molecule microarray, wild-type, 635/667 nm (AID 1149). The conditions noted are these: COS7 hTOR1A-WT lysate, 635 nm fluorescence, higher = more signal.
Experiment [9] shares this target. As to the kind of experiment: small-molecule binders of mutant TOR1A in lysate, primary screen, cell lysate, small-molecule microarray, COS7 lysate, 635/667 nm fluorescence (AID 1150).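 Further: score pools 667 nm emission and signal to noise measuring lysate protein binding.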 The settings on record: COS7 hTOR1A mutant lysate, 635 nm fluorescence, higher = more signal.
Experiment [10] concerns Sonic hedgehog protein (Shh). Kind of experiment: small-molecule binders of Shh protein, primary screen, biochemical, small-molecule microarray, 635/667 nm fluorescence (AID 1151).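 Further: Shh protein binding to compounds spotted on small-molecule microarray slides; score combines spot fluorescence intensity with signal-to-noise across triplicate slides.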 The conditions noted are these: small-molecule microarray binding, 635 nm fluorescence; higher = more signal.
Experiment [11] in a line: E. coli DRC41 culture turbidity changes, primary screen, E. coli filamentation inducer project, strain DRC41, OD650, 48 h (AID 1152).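 Further: E. coli MC1000 strain DRC41 lacking acrAB efflux pump and sulA.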 The conditions noted are these: E. coli DRC41 (acrAB sulA), higher = more signal, called active from +8 up or from −8 down.
The nature of experiment [12]: small-molecule binders of probe aLefty1, primary screen, biochemical, small-molecule microarray, 635/667 nm fluorescence (AID 1153).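 Further: score merges spot fluorescence with signal-to-noise ratio from the scanned slide images.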 The settings on record: higher = more signal.
Experiment [13] is described as follows: PSAC antagonists in infected red cells, primary screen, cell-based, P. falciparum Indochina, OD700, 1 h (AID 1154). The settings on record: P. falciparum Indochina infected RBC osmotic lysis, higher = more signal, called active from +8 up or from −8 down.
The nature of experiment [14]: PSAC antagonists in infected red cells, primary screen, cell-based, P. falciparum Indochina, OD700, 2 h (AID 1155).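 Further: lysis reports solute entry through the parasite surface anion channel PSAC; channel blockers reduce lysis of infected cells.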 The conditions noted are these: P. falciparum Indochina infected erythrocytes, osmotic lysis OD700; higher = more signal, called active from +8 up or from −8 down.
A short description of experiment [15]: osmotic lysis modulators in infected erythrocytes, primary screen, PSAC antagonist project, cell-based, P. falciparum Indochina, OD700, 3 h (AID 1156). The conditions noted are these: higher = more signal, called active from +8 up or from −8 down.
A short description of experiment [16]: PSAC antagonists in infected red cells, primary screen, cell-based, P. falciparum Indochina, OD700, 18 h (AID 1157). The settings on record: P. falciparum Indochina infected erythrocytes, osmotic lysis OD700, 18 h; higher = more signal, called active from +8 up or from −8 down.
A short description of experiment [17]: modulators of S6 phosphorylation in cells, primary screen, cell-based, A549, cytoblot, luminescence, serum-stimulated (AID 1158).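 Further: serum-stimulated A549 lung adenocarcinoma cells; signal is phosphorylated S6 detected by cytoblot immunostaining with HRP secondary.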 The conditions noted are these: A549 phospho-S6 cytoblot, 5 h, higher = more signal.
Experiment [18] addresses NADPH oxidase 2 (Homo sapiens) (UniProt P04839). As to the kind of experiment: NOX2-dependent H2O2 signal modulators, primary screen, NOX inhibitor project, cell-based, HEK293-NOX2, PMA-stimulated, Amplex Red fluorescence (AID 1159). Further: test concentration not given here. The settings on record: 45 min, higher = more signal, called active from +8 up or from −8 down.
The target of experiment [19] is NADPH oxidase 4 (Homo sapiens) (UniProt Q9NPH5). Kind of experiment: NOX4-dependent H2O2 signal modulators, primary screen, NOX inhibitor project, cell-based, HEK293-NOX4, tetracycline-induced, Amplex Red fluorescence (AID 1160). The settings on record: 45 min, higher = more signal, called active from +8 up or from −8 down.
Chain of NADPH oxidase 4 (Homo sapiens) (Q9NPH5 whole entry, looked up): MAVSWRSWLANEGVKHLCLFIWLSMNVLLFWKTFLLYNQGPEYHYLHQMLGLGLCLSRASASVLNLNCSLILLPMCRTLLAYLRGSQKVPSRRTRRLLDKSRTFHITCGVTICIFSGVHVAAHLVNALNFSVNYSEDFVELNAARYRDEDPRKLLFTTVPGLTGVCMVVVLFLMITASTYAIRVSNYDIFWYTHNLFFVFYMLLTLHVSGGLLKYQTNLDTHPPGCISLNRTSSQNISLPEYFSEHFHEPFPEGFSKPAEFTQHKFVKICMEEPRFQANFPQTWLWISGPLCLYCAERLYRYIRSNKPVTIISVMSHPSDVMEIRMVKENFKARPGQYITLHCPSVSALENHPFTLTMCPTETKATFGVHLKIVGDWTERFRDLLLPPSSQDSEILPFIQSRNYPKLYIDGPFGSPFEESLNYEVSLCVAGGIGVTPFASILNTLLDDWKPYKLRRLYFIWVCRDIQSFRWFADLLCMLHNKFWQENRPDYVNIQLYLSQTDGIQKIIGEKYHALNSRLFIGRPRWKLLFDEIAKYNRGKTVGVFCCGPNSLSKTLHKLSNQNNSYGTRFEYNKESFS
The target of experiment [20] is NADPH oxidase 5 (Homo sapiens) (UniProt Q96PH1). As to the kind of experiment: NOX5-dependent H2O2 signal modulators, primary screen, NOX inhibitor project, cell-based, HEK293-NOX5, Amplex Red fluorescence (AID 1161). The settings on record: HEK293-NOX5, ionomycin, 45 min, higher = more signal.
Chain of NADPH oxidase 5 (Homo sapiens) (Q96PH1 whole entry, looked up): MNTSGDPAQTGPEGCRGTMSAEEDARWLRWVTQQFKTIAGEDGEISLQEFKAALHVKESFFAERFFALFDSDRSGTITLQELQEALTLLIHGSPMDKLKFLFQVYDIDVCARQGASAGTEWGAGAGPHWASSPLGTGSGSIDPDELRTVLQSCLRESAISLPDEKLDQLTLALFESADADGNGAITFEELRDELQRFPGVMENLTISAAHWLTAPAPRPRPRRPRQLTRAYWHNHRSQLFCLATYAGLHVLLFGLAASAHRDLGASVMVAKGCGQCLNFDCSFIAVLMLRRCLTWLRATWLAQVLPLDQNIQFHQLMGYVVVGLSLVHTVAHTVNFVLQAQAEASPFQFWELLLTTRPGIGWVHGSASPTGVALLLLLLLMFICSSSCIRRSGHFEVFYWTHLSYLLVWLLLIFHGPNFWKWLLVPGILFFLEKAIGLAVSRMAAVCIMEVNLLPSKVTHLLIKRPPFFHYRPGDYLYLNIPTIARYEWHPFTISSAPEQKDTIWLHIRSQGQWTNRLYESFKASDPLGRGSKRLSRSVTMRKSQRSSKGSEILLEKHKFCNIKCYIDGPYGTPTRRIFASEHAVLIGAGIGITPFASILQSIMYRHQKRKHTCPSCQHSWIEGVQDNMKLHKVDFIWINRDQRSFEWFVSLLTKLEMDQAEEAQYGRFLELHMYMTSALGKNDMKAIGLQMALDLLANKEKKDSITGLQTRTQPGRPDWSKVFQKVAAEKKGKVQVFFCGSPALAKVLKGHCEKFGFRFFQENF

The source made the active and inactive calls. Unless noted, how the calls were made is not given here.

Chain of NADPH oxidase 2 (Homo sapiens) (P04839 whole entry, looked up): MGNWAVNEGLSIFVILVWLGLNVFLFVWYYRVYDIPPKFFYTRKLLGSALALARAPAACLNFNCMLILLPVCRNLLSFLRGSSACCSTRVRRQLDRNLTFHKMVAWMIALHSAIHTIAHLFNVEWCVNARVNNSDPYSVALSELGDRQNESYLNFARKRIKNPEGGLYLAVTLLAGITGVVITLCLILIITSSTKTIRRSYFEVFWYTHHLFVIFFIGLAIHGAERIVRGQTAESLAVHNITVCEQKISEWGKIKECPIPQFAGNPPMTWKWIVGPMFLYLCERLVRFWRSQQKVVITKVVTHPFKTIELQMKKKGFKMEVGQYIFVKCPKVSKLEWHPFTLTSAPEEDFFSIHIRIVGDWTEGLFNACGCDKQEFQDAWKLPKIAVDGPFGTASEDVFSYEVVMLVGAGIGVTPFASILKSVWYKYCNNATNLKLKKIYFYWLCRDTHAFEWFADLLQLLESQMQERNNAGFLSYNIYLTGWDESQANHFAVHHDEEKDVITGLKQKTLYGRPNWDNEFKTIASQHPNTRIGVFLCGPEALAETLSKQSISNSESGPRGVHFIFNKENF
Chain of Torsin-1A (Homo sapiens) (O14656 whole entry, looked up): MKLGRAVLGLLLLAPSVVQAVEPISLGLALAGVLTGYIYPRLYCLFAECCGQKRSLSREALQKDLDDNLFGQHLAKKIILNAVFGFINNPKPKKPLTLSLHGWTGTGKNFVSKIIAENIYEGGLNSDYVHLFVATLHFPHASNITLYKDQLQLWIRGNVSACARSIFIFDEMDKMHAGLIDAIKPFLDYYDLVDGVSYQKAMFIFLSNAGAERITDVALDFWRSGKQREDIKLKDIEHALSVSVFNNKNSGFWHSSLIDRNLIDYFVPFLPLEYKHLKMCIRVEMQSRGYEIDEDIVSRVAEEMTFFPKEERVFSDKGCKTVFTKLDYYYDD

Regarding `C=CC[C@@]1(C(=O)N2CCCCC2)N=C(c2ccc(OCCCO)cc2)O[C@@H]1c1ccccc1CN=[N+]=[N-]`, the composite z-score in experiment [1] is 0.381; in experiment [6], 1.77; in [7], 0.233; in the experiment with Torsin-1A (Homo sapiens) [8], 0.342; with Torsin-1A (Homo sapiens) [9], 0.711; in [10] it was 0.466. Also, in experiment [12], the composite z-score worked out at 0.393. The z-score was -4.96 (inactive) in experiment [2]; -0.703 (inactive) in [3]; 3.77 (inactive) in [4]; 0.51 (inactive) in experiment [5]; 0.279 (inactive) in experiment [11]; 26 (active) in experiment [13]. In addition, the z-score is 16 (active) in [14]; 2.79 (inactive) in experiment [15]; 1.04 (inactive) in [16]; 1.32 in experiment [17]; -0.935 (inactive) in [18]; 1.43 (inactive) in [19]. Moreover, the z-score in [20] worked out at 1.05.
In the case of `COC(=O)[C@]1(CCC(=O)OC(C)(C)C)N=C(c2ccc(OCCCO)cc2)O[C@@H]1c1ccccc1`, the composite z-score in experiment [1] is -0.102; in [6], -0.98; in [7], 0.154; with Torsin-1A (Homo sapiens) [8], -0.927; in the experiment with Torsin-1A (Homo sapiens) [9], -0.343; in experiment [10] it was 0.169. Further, the composite z-score in experiment [12] turned out to be 0.765. In addition, the z-score in experiment [2] is -4.76 (inactive); in [3] it was 0.314 (inactive); in experiment [4], 2.39 (inactive); in experiment [5], -0.0673 (inactive); in experiment [11], 0.687 (inactive); in experiment [13], 27.7 (active). The z-score in experiment [14] is 27.2 (active); in experiment [15], 0.0027 (inactive); in experiment [16], 5.02 (inactive); in [17], -0.406; in experiment [18], -1.93 (inactive); in experiment [19], 0.178 (inactive). For the same compound, the z-score in experiment [20] was -1.16.
Consider `COc1cc(CO)cc(I)c1O[C@H]1C=C(C(=O)NCCO)C[C@@H](N(C(=O)c2cc3ccccc3oc2=O)C2CCCCCC2)[C@@H]1O`, for which the composite z-score in experiment [1] was 0.021; in experiment [6], 0.0378; in experiment [7], -0.157; with Torsin-1A (Homo sapiens) [8] it was -0.113; with Torsin-1A (Homo sapiens) [9] it was 0.347; in experiment [10] it was 1.33. In addition, in experiment [12], the composite z-score is -0.0646. Further, the z-score in experiment [2] is -2.46 (inactive); in experiment [3], -0.269 (inactive); in [4], -0.153 (inactive); in experiment [5], -0.94 (inactive); in [11] it was 1.07 (inactive); in experiment [13], 4.63 (inactive). In addition, the z-score was -0.78 (inactive) in experiment [14]; 1.19 (inactive) in experiment [15]; -1.9 (inactive) in [16]; 1.95 in experiment [17]; 0.202 (inactive) in experiment [18]; 0.881 (inactive) in [19]. In addition, the z-score in experiment [20] worked out at 1.2.
For the compound `COCCOC(=O)N1C(=O)[C@@]2(c3cc(C#CCCO)ccc31)[C@H](c1ccc(OCCO)cc1)N1[C@H](c3ccccc3)[C@H](c3ccccc3)OC(=O)[C@H]1[C@@H]2C(N)=O`, the composite z-score turned out to be 0.711 in experiment [1]; 0.266 in experiment [6]; 0.364 in [7]; 0.271 in the experiment with Torsin-1A (Homo sapiens) [8]; 0.569 in the experiment with Torsin-1A (Homo sapiens) [9]; 0.811 in experiment [10]. In experiment [12], this compound registered a composite z-score of 0.0329. The z-score in [2] is -1.47 (inactive); in experiment [3] it was 0.502 (inactive); in experiment [4] it was 0.209 (inactive); in [5], 1.71 (inactive); in [11], 0.391 (inactive); in experiment [13] it was 12.1 (active). In addition, the z-score in experiment [14] is 2.16 (inactive); in [15], 0.136 (inactive); in [16], 0.932 (inactive); in experiment [17] it was -0.296; in [18], 1.93 (inactive); in [19] it was -0.511 (inactive). This compound registered a z-score in experiment [20] of 0.419.
